{"source": "PubChem BioAssay AID743048", "about": "(Broad Institute, 2013)", "note": "Entries with a potency or affinity are not part of this list. Activity calls are given as the source filed them. No rule for the calls is given here."}
{"biological_target": "Paired box protein Pax-2 (Homo sapiens) (UniProt Q02962)", "sequence (Q02962 whole entry, looked up)": "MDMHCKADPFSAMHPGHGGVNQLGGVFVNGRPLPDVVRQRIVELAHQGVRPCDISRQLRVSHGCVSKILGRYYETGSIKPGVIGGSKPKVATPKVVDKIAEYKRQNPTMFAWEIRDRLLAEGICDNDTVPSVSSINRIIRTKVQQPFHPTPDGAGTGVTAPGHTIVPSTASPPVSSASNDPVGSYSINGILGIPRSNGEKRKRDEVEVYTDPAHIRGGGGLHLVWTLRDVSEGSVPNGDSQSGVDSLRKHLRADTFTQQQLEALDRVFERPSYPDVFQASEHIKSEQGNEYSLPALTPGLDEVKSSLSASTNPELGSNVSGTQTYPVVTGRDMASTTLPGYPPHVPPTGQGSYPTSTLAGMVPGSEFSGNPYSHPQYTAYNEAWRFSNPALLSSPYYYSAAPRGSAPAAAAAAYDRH", "test": "inhibitors acting on PAX2 in cells – cell-based, plate reader, dry powder samples, selectivity assay for PAX8 inhibitor project, dose response (AID 743048)", "conditions": "Pax2 cell-based reporter; series mostly up to 50 µM; activity, negative = inhibition: at the top concentration"}
{"compound": "CN(C[C@H]1N[C@@H](CO)[C@@H]1c1ccc(C2=CCCC2)cc1)C(=O)c1cccc(F)c1", "activity, negative = inhibition": "279% [at 35 µM] (inactive)"}
{"compound": "CC(=O)Nc1ccc(NC(=O)c2nc(S(=O)(=O)Cc3ccccc3)ncc2Cl)cc1", "activity, negative = inhibition": "79.9% [at 26 µM] (inactive)"}
{"compound": "C[C@@H]1CN([C@H](C)CO)C(=O)CCCn2cc(nn2)CO[C@H]1CN(C)C(=O)Nc1ccc(-c2cccs2)cc1", "activity, negative = inhibition": "2.54% [at 35 µM] (inactive)"}
